Data published in PubChem BioAssay (NCI).
About 83,000 compounds went through this panel and 20% of them were active in at least one assay; those are over-represented in the sample as a whole.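 Treatment: one concentration, 48 hours, 96-well format. Scoring: percent growth, with anything below 10 considered active.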 Values without a mark were called inactive. Calls of active or inactive are those of the source.

Assays:
Assay in all cases: NCI-60 one-dose screen, 48 h (100 = growth as untreated, 0 = no growth, -100 = all killed)
Conditions in all cases: 10 µM unless noted
[1] = tested on: T-47D breast
[2] = tested on: BT-549 breast
[3] = tested on: MDA-MB-435 melanoma
[4] = tested on: SW-620 colon
[5] = tested on: MCF7 breast
[6] = tested on: HCT-116 colon
[7] = tested on: KM12 colon
[8] = tested on: HCC-2998 colon

SMILES | growth [1] | growth [2] | growth [3] | growth [4] | growth [5] | growth [6] | growth [7] | growth [8]
OCc1c(-c2ccccc2)nc2sccn12 | 104% | 59.3% | 114% | 98.3% | 103% | 104% | 97.6% | 
Nc1c(C(=O)Nc2cccc(C(F)(F)F)c2)sc2nc3c(cc12)CCCCC3 | -11.6% (active) | 25.2% | 32.7% |  | 29.5% | -7.78% (active) | 35.7% | 46.9%
Cc1ccc(S(=O)(=O)N2CCC(C(=O)Nc3ccc(F)cc3F)CC2)cc1 | 88.8% | 96.9% | 95% | 103% | 93.2% | 101% | 109% | 
CC(=O)Nc1nc(C(=O)N2N=C(C)/C(=C/c3ccc(Cl)cc3)C2=O)cs1 | 95.6% | 97.4% | 112% |  | 94.4% | 99.9% | 101% | 104%
COc1ccc(/C=C(\C#N)c2ccc([N+](=O)[O-])cc2)c2ccccc12 | 46.9% | 27.9% | 62.6% |  | 71.8% | 43.4% | 75.6% | 80%
Nc1cccc2c1CN(C1CCC(=O)NC1=O)C2=O (stereo unspecified) | 97.5% | 105% | 101% | 95.6% | 94.5% | 114% | 98.1% | 
CC(C)(C)c1cn2cccc(C(=O)N3CCN(CC(=O)Nc4ccc(Cl)cc4C(=O)c4ccccc4Cl)CC3)c2n1 | 31.8% | -15.1% (active) | 63.4% | 60.6% | 43.8% | 33.3% | 54.2% | 
O=C(Cc1n[nH]c(=O)c2ccccc12)OCc1c(Cl)cccc1Cl | 100% | 138% | 84.7% |  | 69.9% | 49.9% | 66.1% | 70.8%
CCCCNc1nnc(-c2cc(-c3cc4ccccc4o3)nn2-c2ccccc2)o1 | 76.7% | 96.7% | 101% | 103% | 73.8% | 89.4% | 103% | 
COc1cccc(/C=C2\SC(N3CCN(c4ccccn4)CC3)=NC2=O)c1 | 95% | 112% | 108% |  | 94.8% | 103% | 97.4% | 99.4%
O=S(=O)(NCCCNc1cc(-c2cn(-c3ccccc3)nc2-c2cccc(O)c2)ccn1)c1ccc(Cl)cc1 | 8.59% (active) | 11.7% | 16.4% |  | 11% | 15% |  | -44.9% (active)
O=C1CCCCC=C1C[N+](=O)[O-] | 70.3% | 97.2% | 92.9% | 39.6% | 84.4% | 62.5% | 105% | 
O=C(Nc1ccc(OCc2nnc(-c3ccc(Cl)cc3)o2)c(F)c1)Nc1ccc(Cl)c(Cl)c1 | 55.8% | 93.6% | 73.1% |  | 50.3% | 29.7% | 53.7% | 85.4%
Nc1nc(N)c2nc(CNc3ccc(C(=O)CC(CCC(=O)O)C(=O)O)cc3)cnc2n1 (stereo unspecified) | 49.5% | 63.3% | 34.4% | 25.7% | 22.8% | 21.6% | 32.2% | 
C/C1=C\CCC2(C)OC2CC2CCC(C)(O)C(CC1)C2(C)C (stereo unspecified) | 91.7% | 49.8% | 110% | 97.1% | 102% | 98.6% | 108% | 
Clc1ccc(-c2nc(-c3ccco3)cn3ccnc23)cc1 | 40.2% | 84.5% | 78.6% | 72.7% | 27.2% |  | 48.7% | 58.2%
Clc1nc(Cl)c2ncn(C/C=C/Cn3cnc4c(Cl)nc(Cl)nc43)c2n1 | 38.2% | -33.3% (active) | 98.3% | 45% | 38.3% | 33.3% | 78.7% | 
Cc1cc(Cl)ccc1OC(C)C(=O)Nc1nnc(C2CC2)s1 (stereo unspecified) | 90.9% | 116% | 102% | 103% | 112% | 94.7% | 107% | 

SMILES | growth [1] | growth [2] | growth [3] | growth [4] | growth [5] | growth [6] | growth [7] | growth [8]
O=c1cc(C2NCCc3c2[nH]c2ccccc32)c2c(ccc3ccccc32)o1 (stereo unspecified) | 59.1% | 82% | 81.7% |  | 81.8% | 42% | 63.5% | 78.1%
C/C(=C\c1csc(C)n1)[C@@H]1C[C@@H]2O[C@]2(C)CCC[C@H](C)[C@H](O)[C@@H](C)C(=O)C(C)(C)[C@@H](O)CC(=O)N1 | -21.8% (active) | -45.3% (active) | -79.7% (active) | -98.6% (active) | -82.1% (active) | -79.1% (active) | -99.2% (active) | 
CCCCCCc1nc2c(c(C)nn2-c2ccccc2)c2c1CCCCC2 | 92.2% | 113% | 116% | 101% | 107% |  | 108% | 106%
COc1ccc(C(=O)N2CCN(C(=O)c3cc(OC)c(OC)c(OC)c3)CC2)cc1OCCCCOc1cc2c(cc1OC)C(=O)N1CCC[C@H]1C=N2 | 85.4% | 115% | 108% | 110% | 98.8% | 101% | 129% | 
C=C1C(=O)O[C@H]2[C@H]1CC/C(COC(=O)NCc1ccc(OC)cc1)=C\CC[C@@]1(C)O[C@@H]21 | 17.5% | 29.7% | 46.9% |  | 15.2% | -48.7% (active) | 73.8% | 83.5%
C=CCc1cc(Cl)cc2c(OC(C)=O)c(C(C)=O)c(-c3ccccc3)nc12 | 90.8% | 116% | 108% |  | 82.1% | 105% | 99.5% | 118%
O=c1oc2c([nH]c3ccc4ccccc4c32)c2ccccc12 | 77.5% | 104% | 105% | 98.3% | 73.7% | 102% | 106% | 
CCC(=O)Nc1ccccc1C#C/C=C\C#Cc1ccccc1SC | 57.2% | 71.6% | -16.5% (active) | 35.3% | 62.2% | 41.6% | 43.5% | 
Nc1nc(Cl)c2c(ncn2Cc2ccc(CCl)cc2)n1 | 90.2% | 6.29% (active) | 95.5% | 93.3% | 72.5% | 94.2% | 94.3% | 
COc1ccc(/C(=N\O)c2cc(OC)c(OC)c(OC)c2)c(OC)c1N | 45.1% | 2.29% (active) | -66.3% (active) |  | 15.6% | 7.66% (active) | 11.7% | 35.7%
O=C(Nc1ccc(Br)c(Cl)c1)c1cc(F)ccc1O | 3.88% (active) | -39% (active) | -11.3% (active) |  | 2.5% (active) | -21.8% (active) | 2.98% (active) | 14.7%
N#Cc1ncc(-c2ccc(F)c(F)c2F)c(NC2CCCCCC2)n1 | 62.7% | 71% | 96% |  | 83.5% | 72.6% | 74% | 95.8%
O=[N+]([O-])c1c(S(=O)(=O)O)cc2cc(S(=O)(=O)O)ccc2c1[N+](=O)[O-] | 109% | 104% | 105% |  | 97.7% | 98.2% | 91.5% | 99.2%
CCCCCCCCCN1C(=O)/C(=c2\sc3n(c2=O)C2C(NN=3)N(CC)C(=O)N2CC)c2ccccc21 (stereo unspecified) |  | 82.2% | -9.54% (active) | 30.5% | 27.9% | 5.86% (active) | 9.43% (active) | 102%
COc1ccc(C2=NN(c3ccc(S(N)(=O)=O)cc3)C(c3cn(-c4ccccc4)nc3-c3ccc(Cl)cc3)C2)cc1 (stereo unspecified) | 67.1% |  | 79.3% | 101% | 66.7% | 74.5% | 88.6% | 98.2%
Cc1ccc(C2=NN(c3ccc(S(N)(=O)=O)cc3)C(c3cn(-c4ccccc4)nc3-c3ccccc3)C2)cc1 (stereo unspecified) | 83.7% |  | 62.7% | 86.5% | 55.9% | 83.9% | 41.1% | 118%
C=C1C(=O)O[C@H]2[C@H](O)[C@@H](C)CCC/C(C)=C/CC[C@@]3(C)O[C@@H]3C[C@@H]12 | 97.2% |  | 94.4% | 79.9% | 69.1% | 74.3% | 119% | 111%
COc1cccc(NC(=O)c2sc3nc4c(cc3c2N)CCCC4)c1 | 41.5% | 66.7% | -40.2% (active) |  | 13.2% | 20.7% | 23.1% | 24.4%
